1 sequence from article PMC7862700, “An all-to-all approach to the identification of sequence-specific readers for epigenetic DNA modifications on cytosine” can be followed below.

Assay in all cases: DAPPL (digital affinity profiling via proximity ligation, sequencing); 10 mM Tris-HCl pH 7.5, 50 mM NaCl, 1 mM DTT, 4% glycerol, room temperature, 30 min; GST-TFs on glutathione beads, 16-mer random dsDNA library, 0.1% formaldehyde crosslink after washing; high values mean tight binding
The target in test [1] is T1, FEV (Homo sapiens, UniProt Q99581 1-238).
T1 sequence: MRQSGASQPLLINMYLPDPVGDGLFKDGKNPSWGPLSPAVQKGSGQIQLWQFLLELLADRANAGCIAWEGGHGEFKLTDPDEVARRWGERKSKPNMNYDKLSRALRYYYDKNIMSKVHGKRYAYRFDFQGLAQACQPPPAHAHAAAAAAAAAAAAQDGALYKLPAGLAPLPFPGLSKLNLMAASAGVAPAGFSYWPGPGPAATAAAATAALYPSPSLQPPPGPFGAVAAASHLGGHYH
Particulars: protein: recombinant; tags: N-terminal GST; dsDNA, one strand shown. A digest of the protocol: (§1)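 Beads coated with glutathione captured GST-fused human transcription factors that had been expressed in yeast, and the factors were then given DNA barcodes and pooled with a tag-only sample. The pools were incubated with 200 nmole of a random double-stranded 16-mer DNA library in Tris/NaCl/DTT/glycerol buffer for 30 min at room temperature, washed, crosslinked with 0.1% formaldehyde and proximity-ligated with BsaI/T4 ligase at 37 °C for 1 h. PCR amplification and Illumina NextSeq500 sequencing came last. Binding signal is each hexamer's read frequency for a factor divided by its frequency for the tag-only sample.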

Test [2] addresses ETV5 (Homo sapiens, UniProt P41161 1-510). Particulars: protein: recombinant; tags: N-terminal GST; dsDNA, one strand shown. A digest of the protocol:
as §1

Test [3] concerns the target HSF1 (Homo sapiens, UniProt Q00613 1-529). Particulars: protein: recombinant; tags: N-terminal GST; chain copies: 3; dsDNA, one strand shown. A digest of the protocol:
as §1

The target of test [4] is T2, SPIC (Homo sapiens, UniProt Q8N5J4 1-248).
T2 sequence: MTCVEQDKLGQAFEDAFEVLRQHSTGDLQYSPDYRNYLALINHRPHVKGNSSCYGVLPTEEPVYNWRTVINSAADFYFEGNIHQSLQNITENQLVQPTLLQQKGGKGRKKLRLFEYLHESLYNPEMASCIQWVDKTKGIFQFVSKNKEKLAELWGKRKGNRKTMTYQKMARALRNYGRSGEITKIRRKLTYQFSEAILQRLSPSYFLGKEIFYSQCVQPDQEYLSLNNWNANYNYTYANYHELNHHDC
Particulars: protein: recombinant; tags: N-terminal GST; dsDNA, one strand shown. The gist of the method: as §1

Test [5] has as its target ELF4 (Homo sapiens, UniProt Q99607 1-663). The settings on record: protein: recombinant; tags: N-terminal GST; dsDNA, one strand shown. A digest of the protocol:
as §1

The target of test [6] is T3, ELK4 (Homo sapiens, UniProt P28324-2 1-405).
T3 sequence: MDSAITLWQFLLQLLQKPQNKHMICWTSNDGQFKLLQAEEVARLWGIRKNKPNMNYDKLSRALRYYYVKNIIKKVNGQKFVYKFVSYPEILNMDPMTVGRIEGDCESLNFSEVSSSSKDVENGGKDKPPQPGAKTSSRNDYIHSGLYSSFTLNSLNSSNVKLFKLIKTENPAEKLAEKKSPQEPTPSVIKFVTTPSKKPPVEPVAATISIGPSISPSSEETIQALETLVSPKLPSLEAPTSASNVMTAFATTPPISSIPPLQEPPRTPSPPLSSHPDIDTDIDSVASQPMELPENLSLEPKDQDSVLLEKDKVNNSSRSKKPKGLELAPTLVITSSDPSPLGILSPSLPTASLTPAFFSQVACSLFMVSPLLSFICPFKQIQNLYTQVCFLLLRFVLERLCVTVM
Particulars: protein: recombinant; tags: N-terminal GST; dsDNA, one strand shown. A digest of the protocol: as §1

In test [7] the target is T4, ETV2 (Homo sapiens, UniProt O00321 1-342).
T4 sequence: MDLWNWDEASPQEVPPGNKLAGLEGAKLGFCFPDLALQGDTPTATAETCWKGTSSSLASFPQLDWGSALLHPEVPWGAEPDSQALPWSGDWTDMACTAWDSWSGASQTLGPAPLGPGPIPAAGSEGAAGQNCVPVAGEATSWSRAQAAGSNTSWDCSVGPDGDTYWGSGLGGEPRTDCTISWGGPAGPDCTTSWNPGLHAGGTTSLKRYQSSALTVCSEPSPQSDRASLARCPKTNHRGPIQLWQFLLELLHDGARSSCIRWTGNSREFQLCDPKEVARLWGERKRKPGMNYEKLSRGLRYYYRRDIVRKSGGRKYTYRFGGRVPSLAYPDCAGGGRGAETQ
Particulars: protein: recombinant; tags: N-terminal GST; dsDNA, one strand shown. The gist of the method: as §1

The target in test [8] is T5, ELF3 (Homo sapiens, UniProt P78545 1-371).
T5 sequence: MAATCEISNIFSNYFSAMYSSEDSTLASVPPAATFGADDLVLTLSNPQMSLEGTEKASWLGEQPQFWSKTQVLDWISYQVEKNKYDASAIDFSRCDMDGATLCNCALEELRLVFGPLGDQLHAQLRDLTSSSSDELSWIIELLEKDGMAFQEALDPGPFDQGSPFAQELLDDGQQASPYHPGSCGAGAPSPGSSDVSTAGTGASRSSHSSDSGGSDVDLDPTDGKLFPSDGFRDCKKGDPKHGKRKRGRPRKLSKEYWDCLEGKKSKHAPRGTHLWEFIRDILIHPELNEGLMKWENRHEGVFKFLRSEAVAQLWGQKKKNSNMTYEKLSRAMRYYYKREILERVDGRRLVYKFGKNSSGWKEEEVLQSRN
The settings on record: protein: recombinant; tags: N-terminal GST; dsDNA, one strand shown. A digest of the protocol: as §1

In test [9] the target is CRX (Homo sapiens, UniProt O43186 1-299). Particulars: protein: recombinant; tags: N-terminal GST; dsDNA, one strand shown. A digest of the protocol:
as §1

The target in test [10] is ETV1 (Homo sapiens, UniProt P50549 1-477). Particulars: protein: recombinant; tags: N-terminal GST; dsDNA, one strand shown. The gist of the method: as §1
In test [11] the target is T6, ERF (Homo sapiens, UniProt P50548 1-548).
T6 sequence: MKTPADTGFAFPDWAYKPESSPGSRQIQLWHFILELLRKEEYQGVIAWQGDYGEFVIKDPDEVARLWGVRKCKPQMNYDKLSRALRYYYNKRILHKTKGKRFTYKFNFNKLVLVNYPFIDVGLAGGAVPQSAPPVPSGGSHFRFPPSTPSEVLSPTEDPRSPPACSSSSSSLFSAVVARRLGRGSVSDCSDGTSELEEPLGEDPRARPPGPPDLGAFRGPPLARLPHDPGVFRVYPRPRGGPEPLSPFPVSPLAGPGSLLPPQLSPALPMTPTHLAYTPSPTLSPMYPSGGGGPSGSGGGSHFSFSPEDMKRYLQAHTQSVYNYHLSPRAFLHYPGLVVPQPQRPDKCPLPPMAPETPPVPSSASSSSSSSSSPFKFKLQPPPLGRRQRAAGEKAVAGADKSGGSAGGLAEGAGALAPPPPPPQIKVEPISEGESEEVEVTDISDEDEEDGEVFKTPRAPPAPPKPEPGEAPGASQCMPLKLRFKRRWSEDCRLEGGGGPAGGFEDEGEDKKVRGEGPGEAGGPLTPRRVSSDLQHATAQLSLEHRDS
Particulars: protein: recombinant; tags: N-terminal GST; dsDNA, one strand shown. The gist of the method: as §1

In test [12] the target is T7, ETV3L (Homo sapiens, UniProt Q6ZN32 1-361).
T7 sequence: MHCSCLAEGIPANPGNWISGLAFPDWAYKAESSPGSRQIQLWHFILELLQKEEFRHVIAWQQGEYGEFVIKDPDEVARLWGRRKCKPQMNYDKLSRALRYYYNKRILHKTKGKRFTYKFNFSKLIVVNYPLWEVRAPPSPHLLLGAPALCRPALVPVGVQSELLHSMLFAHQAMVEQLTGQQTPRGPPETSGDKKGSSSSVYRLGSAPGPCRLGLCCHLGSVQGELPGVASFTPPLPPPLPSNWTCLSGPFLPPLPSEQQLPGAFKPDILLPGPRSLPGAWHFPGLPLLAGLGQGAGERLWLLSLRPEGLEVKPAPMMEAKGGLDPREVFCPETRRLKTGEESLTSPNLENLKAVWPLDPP
Particulars: protein: recombinant; tags: N-terminal GST; dsDNA, one strand shown. The gist of the method: as §1

The target of test [13] is T8, ETS2 (Homo sapiens, UniProt P15036 1-469).
T8 sequence: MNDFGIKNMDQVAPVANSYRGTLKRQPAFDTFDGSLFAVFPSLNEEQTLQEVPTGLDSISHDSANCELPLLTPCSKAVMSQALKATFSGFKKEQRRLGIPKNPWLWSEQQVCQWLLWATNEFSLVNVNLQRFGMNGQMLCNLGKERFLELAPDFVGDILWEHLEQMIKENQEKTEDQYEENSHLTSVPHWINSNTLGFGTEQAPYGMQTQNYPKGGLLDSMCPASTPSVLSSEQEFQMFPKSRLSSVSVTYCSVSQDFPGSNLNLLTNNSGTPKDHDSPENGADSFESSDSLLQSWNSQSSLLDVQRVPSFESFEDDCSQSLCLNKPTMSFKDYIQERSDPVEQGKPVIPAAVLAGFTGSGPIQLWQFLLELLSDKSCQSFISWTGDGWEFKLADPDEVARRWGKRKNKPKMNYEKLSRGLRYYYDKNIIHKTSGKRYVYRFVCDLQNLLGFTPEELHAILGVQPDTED
The settings on record: protein: recombinant; tags: N-terminal GST; dsDNA, one strand shown. The gist of the method:
as §1

Test [14] concerns the target T9, SPDEF (Homo sapiens, UniProt O95238 1-335).
T9 sequence: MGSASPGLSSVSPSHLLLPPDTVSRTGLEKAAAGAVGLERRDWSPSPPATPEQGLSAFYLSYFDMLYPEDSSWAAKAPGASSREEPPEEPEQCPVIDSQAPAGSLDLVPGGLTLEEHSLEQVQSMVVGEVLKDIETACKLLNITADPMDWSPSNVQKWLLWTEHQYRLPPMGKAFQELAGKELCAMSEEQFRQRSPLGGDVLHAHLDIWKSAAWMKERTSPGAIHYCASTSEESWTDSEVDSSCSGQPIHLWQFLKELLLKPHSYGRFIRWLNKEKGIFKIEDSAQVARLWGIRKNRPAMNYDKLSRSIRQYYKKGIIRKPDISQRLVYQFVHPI
Particulars: protein: recombinant; tags: N-terminal GST; dsDNA, one strand shown. A digest of the protocol: as §1

Test [15] deals with T10, ETV7 (Homo sapiens, UniProt Q9Y603 1-341).
T10 sequence: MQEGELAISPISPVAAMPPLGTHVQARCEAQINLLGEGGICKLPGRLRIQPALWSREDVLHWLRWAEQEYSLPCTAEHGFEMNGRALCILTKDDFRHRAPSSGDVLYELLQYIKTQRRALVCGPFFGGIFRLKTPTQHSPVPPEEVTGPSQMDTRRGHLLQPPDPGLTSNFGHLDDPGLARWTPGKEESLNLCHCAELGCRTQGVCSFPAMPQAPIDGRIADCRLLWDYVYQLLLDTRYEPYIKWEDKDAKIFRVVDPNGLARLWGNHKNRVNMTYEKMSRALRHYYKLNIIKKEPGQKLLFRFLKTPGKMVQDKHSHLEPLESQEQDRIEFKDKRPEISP
The settings on record: protein: recombinant; tags: N-terminal GST; dsDNA, one strand shown. The gist of the method:
as §1

Test [16] has as its target T11, ELF5 (Homo sapiens, UniProt Q9UKW6-2 1-255).
T11 sequence: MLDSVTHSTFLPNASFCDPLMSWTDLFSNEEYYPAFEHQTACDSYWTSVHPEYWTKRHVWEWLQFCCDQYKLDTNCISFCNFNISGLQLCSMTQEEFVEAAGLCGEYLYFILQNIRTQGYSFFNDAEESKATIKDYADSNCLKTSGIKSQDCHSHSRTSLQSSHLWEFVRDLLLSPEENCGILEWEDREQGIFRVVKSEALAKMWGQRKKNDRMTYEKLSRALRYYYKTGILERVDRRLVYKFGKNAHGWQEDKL
The settings on record: protein: recombinant; tags: N-terminal GST; dsDNA, one strand shown. The gist of the method:
as §1

For test [17], the target named is T12, ETV3 (Homo sapiens, UniProt P41162-2 1-143).
T12 sequence: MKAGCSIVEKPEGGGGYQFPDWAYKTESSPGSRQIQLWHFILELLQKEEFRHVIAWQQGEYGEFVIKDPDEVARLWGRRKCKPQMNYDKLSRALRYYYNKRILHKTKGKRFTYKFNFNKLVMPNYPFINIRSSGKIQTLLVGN
Particulars: protein: recombinant; tags: N-terminal GST; dsDNA, one strand shown. A digest of the protocol:
as §1

Test [18] concerns the target ETV6 (Homo sapiens, UniProt P41212 1-452). The settings on record: protein: recombinant; tags: N-terminal GST; dsDNA, one strand shown. A digest of the protocol: as §1

Sequence of CRX (O43186 whole entry): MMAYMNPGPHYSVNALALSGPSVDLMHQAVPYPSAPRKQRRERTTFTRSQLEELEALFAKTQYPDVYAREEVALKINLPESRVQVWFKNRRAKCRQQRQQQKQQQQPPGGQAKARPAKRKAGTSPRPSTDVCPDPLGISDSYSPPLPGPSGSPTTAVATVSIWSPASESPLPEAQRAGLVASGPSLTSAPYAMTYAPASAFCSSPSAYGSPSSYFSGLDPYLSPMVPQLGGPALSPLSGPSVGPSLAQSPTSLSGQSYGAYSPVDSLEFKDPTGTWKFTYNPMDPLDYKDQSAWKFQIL
Sequence of ETV5 (P41161 whole entry): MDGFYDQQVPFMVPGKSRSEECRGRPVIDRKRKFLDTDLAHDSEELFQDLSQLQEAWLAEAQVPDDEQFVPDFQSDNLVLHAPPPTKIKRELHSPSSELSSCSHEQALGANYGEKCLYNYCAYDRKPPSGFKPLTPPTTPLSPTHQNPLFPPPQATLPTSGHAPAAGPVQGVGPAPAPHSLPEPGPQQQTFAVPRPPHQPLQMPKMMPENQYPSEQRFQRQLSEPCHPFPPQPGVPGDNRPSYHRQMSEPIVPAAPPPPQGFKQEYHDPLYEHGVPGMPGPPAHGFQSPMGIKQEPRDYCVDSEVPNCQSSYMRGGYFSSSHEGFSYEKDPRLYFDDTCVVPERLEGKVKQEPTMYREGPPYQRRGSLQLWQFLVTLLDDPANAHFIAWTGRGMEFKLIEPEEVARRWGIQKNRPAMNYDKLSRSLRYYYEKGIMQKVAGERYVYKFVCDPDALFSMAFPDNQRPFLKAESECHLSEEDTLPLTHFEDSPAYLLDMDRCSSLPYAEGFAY
Sequence of ELF4 (Q99607 whole entry): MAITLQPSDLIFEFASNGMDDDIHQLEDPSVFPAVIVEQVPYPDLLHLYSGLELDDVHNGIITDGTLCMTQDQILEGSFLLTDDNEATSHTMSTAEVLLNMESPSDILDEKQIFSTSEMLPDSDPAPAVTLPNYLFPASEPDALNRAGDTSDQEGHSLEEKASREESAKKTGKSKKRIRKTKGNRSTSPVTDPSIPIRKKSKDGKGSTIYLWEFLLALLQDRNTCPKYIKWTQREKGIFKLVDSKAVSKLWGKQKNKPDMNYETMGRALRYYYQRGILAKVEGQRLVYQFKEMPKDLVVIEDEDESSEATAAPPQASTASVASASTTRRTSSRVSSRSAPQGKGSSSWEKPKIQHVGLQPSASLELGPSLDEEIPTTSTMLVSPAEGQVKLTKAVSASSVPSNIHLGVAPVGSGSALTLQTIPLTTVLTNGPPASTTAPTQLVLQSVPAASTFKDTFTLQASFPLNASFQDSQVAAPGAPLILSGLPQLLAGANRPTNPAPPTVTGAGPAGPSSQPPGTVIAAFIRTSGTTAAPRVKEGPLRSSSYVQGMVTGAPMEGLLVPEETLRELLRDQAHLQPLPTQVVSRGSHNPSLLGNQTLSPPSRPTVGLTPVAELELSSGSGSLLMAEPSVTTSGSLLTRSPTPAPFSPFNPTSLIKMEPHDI
Sequence of HSF1 (Q00613 whole entry): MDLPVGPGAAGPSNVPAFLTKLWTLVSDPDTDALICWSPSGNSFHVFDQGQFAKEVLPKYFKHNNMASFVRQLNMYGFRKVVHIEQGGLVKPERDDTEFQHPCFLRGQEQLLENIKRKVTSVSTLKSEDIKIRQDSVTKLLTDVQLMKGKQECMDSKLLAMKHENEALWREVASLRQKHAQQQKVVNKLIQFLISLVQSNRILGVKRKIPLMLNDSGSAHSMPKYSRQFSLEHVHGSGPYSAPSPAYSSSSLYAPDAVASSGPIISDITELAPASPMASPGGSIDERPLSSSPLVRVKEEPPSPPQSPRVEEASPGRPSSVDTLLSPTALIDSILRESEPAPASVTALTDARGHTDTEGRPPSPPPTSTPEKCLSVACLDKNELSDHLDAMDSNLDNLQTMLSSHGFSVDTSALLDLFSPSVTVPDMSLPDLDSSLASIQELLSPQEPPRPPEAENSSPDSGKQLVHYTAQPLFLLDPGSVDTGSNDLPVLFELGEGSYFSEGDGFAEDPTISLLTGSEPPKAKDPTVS
Sequence of ETV6 (P41212 whole entry): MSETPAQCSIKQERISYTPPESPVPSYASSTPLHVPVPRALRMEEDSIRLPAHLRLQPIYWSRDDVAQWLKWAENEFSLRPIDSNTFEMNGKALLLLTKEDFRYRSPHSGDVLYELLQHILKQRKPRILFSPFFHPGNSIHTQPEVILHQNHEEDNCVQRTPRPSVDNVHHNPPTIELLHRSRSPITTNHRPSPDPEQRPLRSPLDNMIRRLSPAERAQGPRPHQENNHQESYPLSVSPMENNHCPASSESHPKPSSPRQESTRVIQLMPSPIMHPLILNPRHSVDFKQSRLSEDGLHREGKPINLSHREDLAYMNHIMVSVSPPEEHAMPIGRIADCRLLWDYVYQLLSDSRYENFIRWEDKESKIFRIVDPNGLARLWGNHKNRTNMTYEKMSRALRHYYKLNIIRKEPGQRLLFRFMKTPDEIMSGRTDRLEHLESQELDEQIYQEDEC
Sequence of ETV1 (P50549 whole entry): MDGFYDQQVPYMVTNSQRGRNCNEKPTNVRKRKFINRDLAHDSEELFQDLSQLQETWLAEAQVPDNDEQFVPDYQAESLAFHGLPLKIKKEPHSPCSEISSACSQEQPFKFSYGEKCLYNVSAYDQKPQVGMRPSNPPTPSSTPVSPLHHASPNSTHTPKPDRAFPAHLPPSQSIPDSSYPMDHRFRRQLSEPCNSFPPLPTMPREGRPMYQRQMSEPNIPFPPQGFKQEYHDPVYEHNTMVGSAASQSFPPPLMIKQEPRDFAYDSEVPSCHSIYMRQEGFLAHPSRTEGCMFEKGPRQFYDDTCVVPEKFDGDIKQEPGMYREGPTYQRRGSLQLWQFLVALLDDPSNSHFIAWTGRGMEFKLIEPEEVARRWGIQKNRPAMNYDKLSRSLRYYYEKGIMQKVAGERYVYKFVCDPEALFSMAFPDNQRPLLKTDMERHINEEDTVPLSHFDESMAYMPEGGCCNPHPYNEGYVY

In the case of CCGGCT, the binding signal in test [1] was 1.8 fold enrichment (6-mer frequency, TF over GST control); in test [2], 1.89 fold enrichment (6-mer frequency, TF over GST control); in [3] it was 1.3 fold enrichment (6-mer frequency, TF over GST control); in test [4], 1.46 fold enrichment (6-mer frequency, TF over GST control); in test [5], 1.68 fold enrichment (6-mer frequency, TF over GST control); in [6] it was 1.53 fold enrichment (6-mer frequency, TF over GST control). In addition, the binding signal in test [7] is 1.84 fold enrichment (6-mer frequency, TF over GST control); in test [8] it was 1.8 fold enrichment (6-mer frequency, TF over GST control); in test [9], 1.6 fold enrichment (6-mer frequency, TF over GST control); in test [10], 1.81 fold enrichment (6-mer frequency, TF over GST control); in test [11], 1.59 fold enrichment (6-mer frequency, TF over GST control); in test [12], 1.69 fold enrichment (6-mer frequency, TF over GST control). Also, the binding signal is 1.71 fold enrichment (6-mer frequency, TF over GST control) in [13]; 2.32 fold enrichment (6-mer frequency, TF over GST control) in test [14]; 1.74 fold enrichment (6-mer frequency, TF over GST control) in test [15]; 1.92 fold enrichment (6-mer frequency, TF over GST control) in [16]; 1.7 fold enrichment (6-mer frequency, TF over GST control) in [17]; 1.77 fold enrichment (6-mer frequency, TF over GST control) in test [18].
